Rows were chosen to be rich in hits. Some 8.6% of all compounds tested hit in one or more screens of this group.
LASV entry inh – Lassa virus entry inhibition; Lassa virus pseudotyped entry inhibition, cell-based qHTS; Potency, µM (series often up to 49.2 µM), for the others: at the top dose activity change, negative = inhibition, hits mostly inhibitors; actives 4.1% (n = 18,000)
MARV entry inh – inhibitors of Marburg virus binding or entry into cells; Marburg virus pseudotype entry/binding inhibition, cell-based; actives 6.5% (n = 18,000); Potency, µM (highest dose often 49.2 µM), for the others: at the top dose activity change, negative = inhibition, actives largely listed as inhibitors; AID 720532
* hit, by the source's call; ? = inconclusive; . = no result shown; ! = a repeat was not active; [ ] = dose if it differs, or a comment. Calls come from the whole dose curve; tested in HEK293 cells. % is set by controls: 0 for no effect and ±100 for the full control effect; potency is the fitted concentration of half-maximal effect.

SMILES	LASV entry inh	MARV entry inh
CCCCCCCCCCCCCCCC(=O)OCCC1CCN(CCCN2c3ccccc3Sc3ccc(S(=O)(=O)N(C)C)cc32)CC1	21%	-13%
O=c1nc2ccccc2c2n1C[C@H](CN1CCN(c3ccccc3)CC1)N2	-1%	0%
COc1cc(OC)c2ccc(=O)oc2c1C(CCN1CCOCC1)c1ccc2c(c1)OCO2 (centres undefined)	-26%	?
C=C[C@@](C)(O)C1CC2C=CCOP(=O)(O2)O1 (some centres undefined)	-2%	89%
COc1cc2c(c(OC)c1OC)C(c1ccccc1)(c1ccccc1)CC2NC(=O)C(F)(F)F (centres undefined)	10%[8.59 µM]	-10%[8.59 µM]
COc1ccc2c(c1)CO[C@H]([C@H](O)CO)[C@H]2C=Cc1ccccc1	.	-6%[8.59 µM]
COC(=O)C1=C(C)NC(C)=C(C(=O)O[C@H]2CCN(Cc3ccccc3)C2)[C@H]1c1cccc([N+](=O)[O-])c1	?	22µM*
COC(=O)[C@H](C=C[C@H](C)Cc1cc(Br)cc(OCc2ccccc2)c1OC)OCc1ccccc1	5%[8.59 µM]	-15%[8.59 µM]
COc1ccccc1-c1cncnc1NCc1cccc(C)c1	-5%	-17%
COc1cc(C2c3cc4c(cc3C(OC3OC5COC(C)O[C@@H]5C(O)C3O)C3COC(=O)C23)OCO4)cc(OC)c1O (some centres undefined)	?	1.1µM*
CC12C=CC(=O)C=C1CCC1C2=CCC2(C)C1CC[C@@H]2C(=O)CN1CCN(c2cc(N3CCCC3)nc(N3CCCC3)n2)CC1 (some centres undefined)	4%	18µM*!
C[C@@H]1CCCN1[C@H]1C[S+](=O)([O-])N[C@H]1COCc1ccccc1	.	16%
c1cc(CN2CCCCC2)cc(OCCCNc2nc3ccccc3s2)c1	?	16µM*
O=C1NC(=O)C(N2CCc3ccccc32)=C1c1ccc(Cl)cc1	-18%	?
CO[C@@]12C[C@@H](COC(=O)c3cncc(Br)c3)CN(C)[C@H]1Cc1cn(C)c3cccc2c13	4%	-1%
CCCCCCCCCCCCCCCC[N+](C)(C)CC	16µM*	10µM*
CC(C)CCCC1(C)C=Cc2c(O)c3c(c(CCC(C)C)c2O1)OC12C(CC4CC1C(C)(C)OC2(CCC(C)C(=O)O)C4O)C3=O (centres undefined)	-17%	-20%
CN(C)Cc1ccccc1-c1ccc2ncnc(NCc3ccccc3)c2c1	0%	?
CCCCCCCCCCCCC[N+](C)(C)Cc1ccccc1	18µM*	8.9µM*
CN(c1ccc(NC(=O)NCCN2CCOCC2)cc1)c1ccnc(Nc2ccc(CS(C)(=O)=O)cc2)n1	72%	-13%
COC(=O)C1=C(C)NC(C)=C(C(=O)O[C@@H]2CCCN(Cc3ccccc3)C2)[C@@H]1c1cccc([N+](=O)[O-])c1	?	14µM*
N[C@H](C(=O)O)[C@@H](O)c1ccc(O)c(O)c1	?	1.3µM*
O=C(OC[C@H]1O[C@](O)(COC(=O)c2cccnc2)[C@@H](OC(=O)c2cccnc2)[C@@H]1OC(=O)c1cccnc1)c1cccnc1	-8%	3%
CCN1C(=O)NC(c2ccc(Br)cc2)C(C(=O)OC)=C1C (centres undefined)	4%[8.59 µM]	?
C=CCN=C1NC(c2cccc(C(F)(F)F)c2)C(C(=O)OC)=C(C)N1CC (centres undefined)	-27%[8.59 µM]	12%[8.59 µM]
SMILES	LASV entry inh	MARV entry inh
CCCCN(CCCC)CCCOC(=O)c1ccc(N)cc1	?	22µM*!
C=CCNC1=C2C[C@@H](C)C[C@H](OC)[C@H](O)[C@@H](C)/C=C(\C)[C@H](OC(N)=O)[C@@H](OC)/C=C\C=C(/C)C(=O)NC(=CC1=O)C2=O	3.5µM*!	?
CCOC(=O)c1c(C)[nH]c2ccc3c(c12)CN1CCc2cc(OC)ccc2[C@@H]1O3	?	5.6µM*
Cc1nc(-c2ccccc2)n2nc(NCCCN3CCOCC3)ncc12	.	-29%
COc1cc2c(cc1OC)C(=O)C(CC1CCN(Cc3ccccc3)CC1)C2 (centres undefined)	-17%	?
CCCCCCCCCCCCCCCCCCNC(=O)OC1CCN(C(=O)OC[C@H](COC(=O)N(Cc2cccc[n+]2CC)C(=O)c2ccccc2OC)OC)CC1	13µM*	11µM*
C=C(CCN1C=C(C(C)=O)C(c2ccccc2)NC1=O)c1ccccc1 (centres undefined)	-8%[8.59 µM]	?
CCCCCCCCCC=C[C@@H]1C[C@H]2C=CCO[P@@](=O)(O1)O2	-4%	12%
CCCCCCC(=O)O[C@H]1CC[C@H]2[C@@H]3CC[C@H]4CC(=O)C=C(C)[C@]4(C)[C@H]3CC[C@]12C	?	19%
OC[C@@H](O)[C@H]1O[C@@H]2O[C@@H](C(Cl)(Cl)Cl)O[C@@H]2[C@H]1O	-5%	-8%
COC1=C[C@H](C(=O)NC2CCN(Cc3ccccc3)CC2)[C@@]2(C)Cc3ccccc3[C@@H]2CC1=O	28%[8.59 µM]	-18%[8.59 µM]

From PubChem BioAssay
